Reference: PubChem BioAssay (EPA / NIEHS)
Active and inactive are the calls of the source. How the source made its calls: active means hit-call score of the fitted dose curve at least 0.9, where 1 is the maximum; inactive means score below 0.9.

What was measured:
[1] = CEETOX_H295R_OHPREG: CeeTox H295R High-throughput Steroidogenesis Assay for OH-Pregnenolone (OHPREG) (AID 2283434); conditions: actives raise or lower the signal
Method in brief: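 Human adrenal H295R cells were prestimulated 48 h with 10 uM forskolin, then exposed 48 h to chemical in 0.1% DMSO. Medium 17alpha-hydroxypregnenolone was quantified by HPLC-MS/MS after MTBE extraction; bidirectional fitting versus DMSO baseline.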

[2] = CEETOX_H295R_ANDR: CeeTox H295R High-throughput Steroidogenesis Assay for Androstenedione (ANDR) (AID 2283436); conditions: actives raise or lower the signal
Method in brief: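 H295R human adrenal cells (passages ≤10) were exposed to test chemicals for 48 h; androstenedione in medium was MTBE-extracted and quantified by HPLC-MS/MS against a 7-point standard curve. Bidirectional fitting used DMSO as baseline.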

[3] = CEETOX_H295R_CORTIC: CeeTox H295R High-throughput Steroidogenesis Assay for Corticosterone (CORTIC) (AID 2283437); conditions: actives raise or lower the signal;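 further: corticosterone secreted into medium quantified by mass spectrometry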
Method in brief: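 H295R cells were prestimulated 48 h with 10 uM forskolin, then exposed 48 h to test chemical in 0.1% DMSO. Medium corticosterone was MTBE-extracted and quantified by HPLC-MS/MS; bidirectional fit versus DMSO baseline.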

[4] = CEETOX_H295R_DOC: CeeTox H295R High-throughput Steroidogenesis Assay for DOC (AID 2283439); conditions: actives raise or lower the signal
Method in brief: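 H295R adrenal cells prestimulated 48 h with 10 uM forskolin, then exposed 48 h to test chemical (0.1% DMSO final). Medium 11-deoxycorticosterone extracted with MTBE, quantified by HPLC-MS/MS; bidirectional fit versus DMSO baseline; MTT viability in same wells.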

[5] = CEETOX_H295R_ESTRADIOL: CeeTox H295R High-throughput Steroidogenesis Assay for Estradiol (AID 2283440); conditions: actives raise or lower the signal;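 further: estradiol secreted into medium quantified by LC-MS/MS after dansyl derivatisation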
Method in brief: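 H295R adrenocortical cells were prestimulated with 10 uM forskolin for 48 h, then exposed to test chemical in 0.1% DMSO for 48 h. Medium estradiol was extracted with MTBE, dansyl-derivatized and quantified by HPLC-MS/MS; bidirectional fit versus DMSO.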

[6] = CEETOX_H295R_ESTRONE: CeeTox H295R High-throughput Steroidogenesis Assay for Estrone (AID 2283441); conditions: actives raise or lower the signal;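 further: estrone secreted into medium measured by LC-MS/MS after dansyl derivatization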
Method in brief: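 H295R cells; 48 h forskolin (10 uM) prestimulation; 48 h compound exposure, 0.1% DMSO final. Medium estrone: MTBE extraction, dansyl derivatization, HPLC-MS/MS. Bidirectional fit vs DMSO.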

[7] = CEETOX_H295R_PROG: CeeTox H295R High-throughput Steroidogenesis Assay for Progesterone (PROG) (AID 2283442); conditions: actives raise or lower the signal;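 on AC50: human H295R adrenal cells primed with 10 µM forskolin before dosing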
Method in brief: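 H295R human adrenal cells were prestimulated with 10 uM forskolin for 48 h, then exposed to test chemical (0.1% DMSO final) for 48 h. Medium progesterone was MTBE-extracted and quantified by HPLC-MS/MS, with bidirectional fitting against DMSO.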

[8] = read-out: Tumor necrosis factor receptor superfamily member 6 (Homo sapiens) (UniProt P25445); assay: LTEA_HepaRG_FAS: Life Technologies and Expression Analysis (LTEA) Assay for Fas cell surface death receptor (FAS) using HepaRG (AID 2283447); conditions: mRNA level, 48 h; actives raise or lower the signal
Method in brief: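 Differentiated human HepaRG cells, pre-cultured 48 h, were exposed in duplicate for 48 h to 8-point half-log concentrations (top 100 uM, 0.5% DMSO) in serum-free induction medium; FAS mRNA measured by qRT-PCR, normalized to ACTB/GAPDH/POLR2A, bidirectional fit versus DMSO.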

[9] = read-out: Fatty acid synthase (Homo sapiens) (UniProt P49327); assay: LTEA_HepaRG_FASN: Life Technologies and Expression Analysis (LTEA) Assay for Fatty Acid Synthase (FASN) using HepaRG (AID 2283448); conditions: mRNA level, 48 h; actives raise or lower the signal
Method in brief: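 Differentiated human HepaRG cells were exposed for 48 h in serum-free induction medium to eight half-log concentrations up to 100 uM in 0.5% DMSO, in duplicate. FASN mRNA was quantified by TaqMan qRT-PCR, normalized to ACTB/GAPDH/POLR2A, and fitted bidirectionally against DMSO.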

[10] = read-out: Cyclin D2 (CCND2), CCND2 (gene 894); assay: LTEA_HepaRG_CCND2: Life Technologies and Expression Analysis (LTEA) Assay for Cyclin D2 (CCND2) using HepaRG (AID 2283449); conditions: mRNA level, 48 h; actives raise or lower the signal;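 further: CCND2 transcript measured by TaqMan qRT-PCR and normalised to three housekeeping genes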
Method in brief: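 Differentiated human HepaRG cells were exposed for 48 h in serum-free induction medium to eight half-log concentrations topping at 100 uM (0.5% DMSO vehicle). CCND2 mRNA was quantified by TaqMan qRT-PCR, normalised to ACTB, GAPDH and POLR2A, and fitted bidirectionally against DMSO.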

[11] = read-out: Cyclin Dependent Kinase Inhibitor 1A (CDKN1A), CDKN1A (gene 1026); assay: LTEA_HepaRG_CDKN1A: Life Technologies and Expression Analysis (LTEA) Assay for Cyclin Dependent Kinase Inhibitor 1A (CDKN1A) using HepaRG (AID 2283450); conditions: mRNA level, 48 h; actives raise or lower the signal
Method in brief: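 Differentiated human HepaRG cells, pre-cultured 48 h, were exposed in duplicate for 48 h in serum-free induction medium to eight half-log concentrations up to 100 uM (0.5% DMSO). CDKN1A mRNA was measured by qRT-PCR, normalized to ACTB/GAPDH/POLR2A, bidirectionally fitted versus DMSO.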

[12] = read-out: flavin-containing dimethylaniline monooxygenases 3 (FMO3), FMO3 (gene 2328); assay: LTEA_HepaRG_FMO3: Life Technologies and Expression Analysis (LTEA) Assay for flavin-containing dimethylaniline monooxygenases 3 (FMO3) using HepaRG (AID 2283453); conditions: mRNA level, 48 h; actives raise or lower the signal;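 on AC50: FMO3 transcript by TaqMan qRT-PCR normalized to ACTB GAPDH and POLR2A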
Method in brief: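 HepaRG, 48 h exposure, 8-pt half-log series from 100 uM, 0.5% DMSO vehicle, duplicates; FMO3 transcript by Fluidigm TaqMan qRT-PCR, housekeeping-normalized; gain/loss fit vs DMSO.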

[13] = read-out: Cytochrome P450 (CYP1A1), CYP1A1 (gene 1543); assay: LTEA_HepaRG_CYP1A1: Life Technologies and Expression Analysis (LTEA) Assay for Cytochrome P450 (CYP1A1) using HepaRG (AID 2283454); conditions: mRNA level, 48 h; actives raise or lower the signal
Method in brief: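 Differentiated HepaRG cells in serum-free induction medium were exposed in duplicate for 48 h to eight half-log concentrations up to 100 uM in 0.5% DMSO. CYP1A1 mRNA was quantified by TaqMan qRT-PCR, normalized to ACTB, GAPDH and POLR2A.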

[14] = read-out: CFLAR gene, CFLAR (gene 8837); assay: LTEA_HepaRG_CFLAR: Life Technologies and Expression Analysis (LTEA) Assay for CFLAR gene using HepaRG (AID 2283455); conditions: mRNA level, 48 h; actives raise or lower the signal
Method in brief: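 HepaRG cells were plated for 48 h, switched to serum-free induction medium, then exposed in duplicate for 48 h to 8 concentrations (top 100 uM, half-log steps, 0.5% DMSO). CFLAR mRNA was measured by qRT-PCR, normalized to ACTB, GAPDH and POLR2A.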

[15] = CEETOX_H295R_TESTO: CeeTox H295R High-throughput Steroidogenesis Assay for Testosterone (TESTO) (AID 2283457); conditions: actives raise or lower the signal
Method in brief: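 H295R human adrenal cells in DMEM/F12 with ITS+ and Nu-Serum, exposed to chemicals for 48 h. Testosterone in medium measured by MTBE extraction, reverse-phase HPLC-MS/MS; bidirectional fit versus DMSO baseline. MTT viability checked in same wells.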

[16] = read-out: growth arrest and DNA damage 45 (GADD45A), GADD45A (gene 1647); assay: LTEA_HepaRG_GADD45A: Life Technologies and Expression Analysis (LTEA) Assay for growth arrest and DNA damage 45 (GADD45A) using HepaRG (AID 2283458); conditions: mRNA level, 48 h; actives raise or lower the signal
Method in brief: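 Differentiated HepaRG cells were exposed in duplicate for 48 h in serum-free induction medium to 8-point half-log concentrations up to 100 uM in 0.5% DMSO. GADD45A mRNA was measured by TaqMan qRT-PCR, normalized to ACTB, GAPDH and POLR2A, with bidirectional fitting versus DMSO.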

[17] = read-out: Forkhead box O3 (FOXO3), FOXO3 (gene 2309); assay: LTEA_HepaRG_FOXO3: Life Technologies and Expression Analysis (LTEA) Assay for Forkhead box O3 (FOXO3) using HepaRG (AID 2283459); conditions: mRNA level, 48 h; actives raise or lower the signal
Method in brief: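 Differentiated human HepaRG cells in serum-free induction medium were exposed in duplicate for 48 h to eight half-log concentrations up to 100 uM in 0.5% DMSO. FOXO3 mRNA was quantified by qRT-PCR, normalized to ACTB, GAPDH and POLR2A, with bidirectional fitting versus DMSO.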

[18] = read-out: Forkhead box O1 (FOXO1), FOXO1 (gene 2308); assay: LTEA_HepaRG_FOXO1: Life Technologies and Expression Analysis (LTEA) Assay for Forkhead box O1 (FOXO1) using HepaRG (AID 2283456); conditions: mRNA level, 48 h; actives raise or lower the signal
Method in brief: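 Differentiated human HepaRG cells in serum-free induction medium were exposed in duplicate for 48 h to eight half-log concentrations (top 100 uM, 0.5% DMSO). FOXO1 mRNA was measured by TaqMan qRT-PCR, normalised to ACTB, GAPDH and POLR2A, and fitted bidirectionally against DMSO.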

[19] = read-out: catalase (CAT), CAT (gene 847); assay: LTEA_HepaRG_CAT: Life Technologies and Expression Analysis (LTEA) Assay for catalase (CAT) using HepaRG (AID 2283452); conditions: mRNA level, 48 h; actives raise or lower the signal;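 further: TaqMan qRT-PCR signal normalized to ACTB GAPDH and POLR2A housekeeping genes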
Method in brief: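 Differentiated HepaRG cells in serum-free induction medium were dosed 48 h in duplicate, eight half-log concentrations from 100 uM in 0.5% DMSO. Transcript measured by TaqMan qRT-PCR, normalised to ACTB/GAPDH/POLR2A, fitted bidirectionally against DMSO.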

Measured: AC50

Fatty acid synthase (Homo sapiens), sequence (P49327 whole entry, looked up): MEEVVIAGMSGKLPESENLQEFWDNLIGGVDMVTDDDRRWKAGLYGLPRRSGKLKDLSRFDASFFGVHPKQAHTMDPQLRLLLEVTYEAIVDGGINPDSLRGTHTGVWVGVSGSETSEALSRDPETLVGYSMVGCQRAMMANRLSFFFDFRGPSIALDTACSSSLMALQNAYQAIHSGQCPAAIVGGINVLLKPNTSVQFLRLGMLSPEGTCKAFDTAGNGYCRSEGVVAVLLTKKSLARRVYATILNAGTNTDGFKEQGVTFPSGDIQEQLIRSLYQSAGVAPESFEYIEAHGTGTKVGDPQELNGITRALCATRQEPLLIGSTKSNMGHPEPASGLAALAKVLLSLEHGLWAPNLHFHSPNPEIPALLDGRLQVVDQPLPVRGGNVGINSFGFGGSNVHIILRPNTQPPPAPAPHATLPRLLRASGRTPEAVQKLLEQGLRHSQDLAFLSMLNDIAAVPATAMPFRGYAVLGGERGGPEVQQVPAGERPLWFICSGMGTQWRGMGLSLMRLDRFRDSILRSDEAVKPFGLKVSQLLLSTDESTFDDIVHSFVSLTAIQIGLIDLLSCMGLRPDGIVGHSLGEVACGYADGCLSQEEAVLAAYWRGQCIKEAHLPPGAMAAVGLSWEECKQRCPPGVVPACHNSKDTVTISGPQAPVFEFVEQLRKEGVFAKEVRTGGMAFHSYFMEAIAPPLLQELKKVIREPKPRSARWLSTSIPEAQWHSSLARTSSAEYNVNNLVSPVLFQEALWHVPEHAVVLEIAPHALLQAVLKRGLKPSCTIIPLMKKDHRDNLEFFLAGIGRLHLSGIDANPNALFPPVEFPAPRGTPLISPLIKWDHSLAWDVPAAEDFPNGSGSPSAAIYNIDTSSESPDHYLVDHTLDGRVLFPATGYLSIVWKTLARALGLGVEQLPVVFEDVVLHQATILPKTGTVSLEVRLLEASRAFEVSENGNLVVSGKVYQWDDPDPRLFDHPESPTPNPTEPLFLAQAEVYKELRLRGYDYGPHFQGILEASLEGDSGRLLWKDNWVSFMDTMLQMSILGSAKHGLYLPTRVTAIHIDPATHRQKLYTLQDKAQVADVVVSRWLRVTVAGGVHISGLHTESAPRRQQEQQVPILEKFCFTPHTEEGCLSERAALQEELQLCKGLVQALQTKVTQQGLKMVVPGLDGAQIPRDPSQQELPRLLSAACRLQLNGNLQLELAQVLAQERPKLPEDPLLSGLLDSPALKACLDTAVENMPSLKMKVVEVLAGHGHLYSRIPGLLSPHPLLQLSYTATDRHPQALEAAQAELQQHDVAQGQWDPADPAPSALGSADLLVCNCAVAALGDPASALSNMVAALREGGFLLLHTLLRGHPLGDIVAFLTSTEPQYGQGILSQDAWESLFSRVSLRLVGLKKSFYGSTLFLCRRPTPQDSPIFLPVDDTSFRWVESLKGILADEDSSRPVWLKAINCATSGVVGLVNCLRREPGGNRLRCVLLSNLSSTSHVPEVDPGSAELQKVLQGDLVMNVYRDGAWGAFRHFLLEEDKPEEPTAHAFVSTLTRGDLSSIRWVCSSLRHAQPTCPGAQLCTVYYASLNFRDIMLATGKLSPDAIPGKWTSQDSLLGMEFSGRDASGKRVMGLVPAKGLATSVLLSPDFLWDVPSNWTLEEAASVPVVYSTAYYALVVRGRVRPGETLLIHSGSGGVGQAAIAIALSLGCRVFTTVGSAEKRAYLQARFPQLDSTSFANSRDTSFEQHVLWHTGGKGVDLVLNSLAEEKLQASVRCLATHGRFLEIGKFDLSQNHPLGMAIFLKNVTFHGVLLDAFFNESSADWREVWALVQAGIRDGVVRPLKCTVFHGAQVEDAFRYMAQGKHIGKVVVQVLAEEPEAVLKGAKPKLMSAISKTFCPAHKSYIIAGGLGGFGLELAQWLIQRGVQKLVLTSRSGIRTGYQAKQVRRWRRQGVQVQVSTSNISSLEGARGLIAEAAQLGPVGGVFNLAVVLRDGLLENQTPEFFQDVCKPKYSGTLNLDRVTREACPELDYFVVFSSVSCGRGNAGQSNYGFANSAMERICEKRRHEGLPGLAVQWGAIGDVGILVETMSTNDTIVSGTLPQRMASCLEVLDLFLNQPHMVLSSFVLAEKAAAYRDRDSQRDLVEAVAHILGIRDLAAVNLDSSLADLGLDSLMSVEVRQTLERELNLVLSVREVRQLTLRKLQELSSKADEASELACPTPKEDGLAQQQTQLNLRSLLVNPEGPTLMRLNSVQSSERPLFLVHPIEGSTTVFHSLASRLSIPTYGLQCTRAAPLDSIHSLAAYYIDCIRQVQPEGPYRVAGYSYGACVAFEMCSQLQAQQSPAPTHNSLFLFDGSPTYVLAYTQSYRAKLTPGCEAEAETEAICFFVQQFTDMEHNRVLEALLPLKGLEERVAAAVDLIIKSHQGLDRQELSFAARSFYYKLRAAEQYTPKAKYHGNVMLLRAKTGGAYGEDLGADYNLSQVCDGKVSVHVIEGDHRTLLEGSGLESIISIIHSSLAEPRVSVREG

CCC(C)(C)C(=O)OC1=C(c2ccc(Cl)cc2Cl)C(=O)OC12CCCCC2
active: [4] 0.739 µM | [7] 0.593 µM | [9] 15.1 µM | [12] 66.4 µM | [13] 50 µM
not listed: [18] | [19]
inactive: all other assays above

CC1(C)C(C=C(Cl)Cl)C1C(=O)OC(C#N)c1ccc(F)c(Oc2ccccc2)c1 (stereo unspecified)
active: [13] 37.7 µM
not listed: [2] | [15] | [19]
inactive: all other assays above

N#Cc1c(Cl)c(Cl)c(Cl)c(C#N)c1Cl
active: [9] 35.5 µM | [12] 36.6 µM | [13] 23.1 µM | [14] 50 µM | [17] 15.2 µM
not listed: [2] | [15] | [18] | [19]
inactive: all other assays above

OCCOc1ccccc1
inactive: [8] | [9] | [10] | [11] | [12] | [14] | [16] | [17]
active: [13] 35.1 µM

CNC(=O)CSP(=S)(OC)OC
active: [13] 24.8 µM
not listed: [2] | [3] | [4] | [15] | [18] | [19]
inactive: all other assays above

CCC(C)(NC(=O)c1cc(Cl)c(C)c(Cl)c1)C(=O)CCl (stereo unspecified)
inactive: [9] | [10] | [11] | [17]
active: [8] 92.4 µM | [19] 71 µM | [12] 80.2 µM | [13] 50.2 µM | [14] 86.5 µM | [16] 89.8 µM

Cc1[nH]c(=O)n(C(C)(C)C)c(=O)c1Cl
active: [9] 68.9 µM | [13] 24.1 µM | [17] 50 µM
inactive: [8] | [10] | [11] | [12] | [14] | [16]

COP(=O)(OC)OC=C(Cl)Cl
inactive: [8] | [9] | [10] | [11] | [12] | [13] | [14] | [16] | [17]

O=C(Nc1ccccc1)Nc1cnns1
active: [9] 72.7 µM | [12] 73.5 µM | [13] 73.6 µM
inactive: [8] | [11] | [14] | [16] | [17]

Clc1ccccc1-c1nnc(-c2ccccc2Cl)nn1
active: [9] 24.7 µM | [13] 12.8 µM
not listed: [2] | [3] | [4] | [10] | [15] | [19]
inactive: all other assays above

CNC(=O)Oc1cccc(N=CN(C)C)c1
active: [7] 35.9 µM | [13] 50.2 µM
not listed: [2] | [3] | [4] | [15] | [18] | [19]
inactive: all other assays above

CCOC1Oc2ccc(OS(C)(=O)=O)cc2C1(C)C (stereo unspecified)
active: [11] 87.1 µM | [12] 78.3 µM | [13] 50 µM | [16] 89.7 µM
inactive: [8] | [9] | [10] | [14] | [17]
